What follows are compounds tested against Torsin-1A-interacting protein 2 (Homo sapiens) (UniProt Q8NFQ8) (assay: small molecules binding lysate-expressed LULL1 – cell lysate, human LULL1 lysate, 635/667 nm fluorescence, primary screen (AID 1092;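 note: probe is lysate of COS7 cells overexpressing human LULL1; score merges per-feature 667 nm fluorescence with signal-to-noise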)). Details: small-molecule microarray, hLULL1 lysate binding, 635 nm fluorescence; higher = more signal.
Chain of Torsin-1A-interacting protein 2 (Homo sapiens) (Q8NFQ8 whole entry, looked up): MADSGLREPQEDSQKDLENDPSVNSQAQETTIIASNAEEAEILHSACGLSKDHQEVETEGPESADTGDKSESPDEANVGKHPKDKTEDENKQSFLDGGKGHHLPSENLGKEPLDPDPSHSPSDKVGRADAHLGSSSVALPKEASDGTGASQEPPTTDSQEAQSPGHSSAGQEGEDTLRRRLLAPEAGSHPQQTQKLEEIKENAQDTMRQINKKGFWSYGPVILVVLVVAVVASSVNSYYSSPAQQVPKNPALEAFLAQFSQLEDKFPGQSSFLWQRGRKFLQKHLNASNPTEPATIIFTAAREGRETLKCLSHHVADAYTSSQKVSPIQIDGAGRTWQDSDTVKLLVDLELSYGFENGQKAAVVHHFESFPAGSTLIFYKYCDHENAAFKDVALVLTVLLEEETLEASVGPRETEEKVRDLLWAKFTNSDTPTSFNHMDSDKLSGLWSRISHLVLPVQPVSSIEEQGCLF

Q: How did the composite z-score turn out when `CC[C@@H]1C=C(C(=O)O)[C@H](c2ccc(C)cc2)N1S(=O)(=O)c1ccc(C)cc1` was run?
A: 2.9

Q: For `COCC(=C=CC[C@@H](O)c1ccc(OCCO)cc1)C[C@@H](O)c1ccccn1`, which composite z-score is on record?
A: 0.608

Q: How did the composite z-score turn out when `C=CCN1Cc2ccccc2[C@@H]2OC(c3ccc(OCCCO)cc3)=N[C@]2(CCS(=O)(=O)c2ccccc2)C1=O` was run?
A: 3.35

Q: Which composite z-score does the source give for `COc1cc(OC)c(C(O)C2C=CC3C(=O)NC(=O)C3N2Nc2ccccn2)cc1Br` (centres undefined) here?
A: 0.645

Q: For `COC(=O)[C@H](Cc1ccccc1)N[C@H](/C=C/C1CC1)[C@@H](O)Cc1ccccc1`, which composite z-score is on record?
A: -0.316

Q: With `O=C1C2C=CC(C(O)c3ccc4c(c3)OCO4)N(Nc3ccc([N+](=O)[O-])cc3)C2C(=O)N1c1ccccc1` (centres undefined) as the compound, how does the composite z-score read?
A: 1.97

Q: `CC(C)CNC(=O)[C@@]1(Cc2ccccc2I)c2ccccc2C(=O)N(Cc2ccccc2C(F)(F)F)[C@H]1c1ccc(CO)cc1` was tested. Which composite z-score did it give?
A: 1.6

Q: With `COc1cc2c(cc1O)C(c1cccs1)N(Cc1cccc(OC(F)(F)F)c1)CC2` (centres undefined) as the compound, how does the composite z-score read?
A: 2.1

Q: How did the composite z-score turn out when `C=C(/C(=C/C[C@H](OC(=O)c1ccncc1)c1ccc(OCCO)cc1)c1cc(C(=O)OC)ccc1OC)C(C)C` was run?
A: 1.73

Q: With `CC1CC/C=C\[C@H]2OC34C=CCN(Cc5ccccc5)C(=O)[C@H]3N(C(C)CO)C(=O)[C@@H]4C2C(=O)O1` (some centres undefined) as the compound, how does the composite z-score read?
A: 0.44

Q: For `CCOC(=O)C[C@H]1[C@H](OC(=O)c2ccc(-c3ccccc3)cc2)[C@@H](NC(=O)c2ccccc2)c2cc(OCCCO)ccc2N1C(=O)Cc1ccc(OC)cc1`, which composite z-score is on record?
A: 0.734

Q: `COc1ccc(NN2C(C(O)c3ccc(N(C)C)cc3)C=CC3C(=O)N(C4CCCCC4)C(=O)C32)cc1` (centres undefined) was tested. Which composite z-score did it give?
A: 2.91

Q: `NC(=O)[C@@H]1[C@H]2C(=O)O[C@H](c3ccccc3)[C@H](c3ccccc3)N2[C@H](c2ccc(O)cc2)[C@@]12C(=O)Nc1ccc(C#CC3=CCCCC3)cc12` was tested. Which composite z-score did it give?
A: 3.22

Q: How did the composite z-score turn out when `C=CCC(OC(C)=O)[C@@H]1[C@@H](N(Cc2ccc(-c3cccc(C(F)(F)F)c3)o2)C(=O)c2cccc3ccccc23)c2cc(OCCCO)ccc2N1C(=O)Cc1ccc2ccccc2c1` (some centres undefined) was run?
A: 0.878

Q: With `O=C1O[C@@H](c2ccccc2)[C@@H](c2ccccc2)N2[C@@H](c3ccccc3OCCO)[C@]3(C(=O)Nc4ccccc43)[C@@H](C(=O)O)[C@H]12` as the compound, how does the composite z-score read?
A: 3.02

Q: How did the composite z-score turn out when `O=C1OCCC/C=C\[C@H]2OC34C=CCN(c5ccc6ccccc6c5)C(=O)[C@H]3N(CCCCCO)C(=O)[C@@H]4C12` (some centres undefined) was run?
A: -1.77

Q: How did the composite z-score turn out when `Cc1ccc(S[C@]2(C(=O)NCC(C)C)CC(=O)N(Cc3cc(C(F)(F)F)cc(C(F)(F)F)c3)[C@@H]2c2ccc(CO)cc2)cc1` was run?
A: 0.472

Q: How did the composite z-score turn out when `COc1ccc([C@H]2C[C@H]3C(I)=C[C@@H]2C(=O)[C@]32CO2)cc1` was run?
A: -0.83

Q: For `C=CCNC(=O)[C@@H]1[C@H]2C(=O)O[C@H](c3ccccc3)[C@H](c3ccccc3)N2[C@H](c2ccc(OCCO)cc2)[C@@]12C(=O)N(C(=O)OCCOC)c1ccc(C#CCC(C(=O)OC)C(=O)OC)cc12`, which composite z-score is on record?
A: 2.39

Q: With `COc1ccc([Si](C)(C)[C@H]2[C@H](CCO)O[C@@]3(C(=O)N(Cc4ccccc4)c4ccc(N5CCCCC5=O)cc43)[C@@H]2C)cc1` as the compound, how does the composite z-score read?
A: 1.9

Q: How did the composite z-score turn out when `C[N+](C)(C)CCCC[C@@H]1NC(=O)[C@@H]2C[C@H](C(=O)NCCCCCN)[C@H](c3ccc(O)cc3)N2C1=O` was run?
A: 2.46

Q: `O=C1C2C=CC(C(O)c3ccc(-c4ccccc4)s3)N(Nc3ccccc3)C2C(=O)N1c1ccccc1` (centres undefined) was tested. Which composite z-score did it give?
A: 4.34

Q: With `COc1ccc(C(=O)Nc2cccc(CN3C(=O)[C@]4(O[C@H](CCn5cc(CCO)nn5)[C@@H]([Si](C)(C)c5ccc(OC)cc5)[C@@H]4C)c4ccccc43)c2)cc1` as the compound, how does the composite z-score read?
A: 1.2

Q: Which composite z-score does the source give for `COC(=O)[C@@]1(Cc2ccccc2)[C@H]2c3cc(C(=O)N4CCCC4)n(Cc4ccc(O)c(OC)c4)c3C[C@H]2CN1C(=O)c1ccccc1` here?
A: 3.43

Q: For `O=C(NCCN1CCOCC1)[C@@H]1c2ccccc2C(=O)N(Cc2cc(C(F)(F)F)cc(C(F)(F)F)c2)[C@H]1c1ccc(CO)cc1`, which composite z-score is on record?
A: 2.37

Q: With `O=C1C2C=CC(C(O)c3cc(C(F)(F)F)cc(C(F)(F)F)c3)N(Nc3ccccc3)C2C(=O)N1c1ccccc1` (centres undefined) as the compound, how does the composite z-score read?
A: 3.23

Q: Which composite z-score does the source give for `O=C1OCC=C[C@H]2OC34C=CCN(CCN5CCOCC5)C(=O)[C@H]3N(CCO)C(=O)[C@@H]4[C@@H]12` (some centres undefined) here?
A: 0.431

Q: With `CCCCCCc1nc(-c2ccc(-c3ccc(Cl)c(Cl)c3)o2)cc2c1[Si](C(C)C)(C(C)C)O[C@H]2c1ccccc1` as the compound, how does the composite z-score read?
A: 0.424

Q: How did the composite z-score turn out when `O=C1C2C=CC(C(O)c3c(F)cccc3Cl)N(Nc3ccccc3F)C2C(=O)N1c1ccccc1` (centres undefined) was run?
A: 2.98
